Our source for the composite z-score and z-score values is PubChem BioAssay.

The nature of experiment [1]: binders of probe aFSTL3 on microarray, primary screen, stem cell growth factor project, biochemical, small-molecule microarray, fluorescence 635/667 (AID 1064).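 Also: measures binding of the biotinylated anti-FSTL3 antibody to printed compounds.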 Particulars: higher = more signal.
Experiment [2] in a line: binders from COS7 lysate, DM2A8 probe, primary screen, torsin A project, cell lysate, small-molecule microarray, fluorescence 635/667 (AID 1065). Particulars: higher = more signal, COS7 lysate expressing mutant human TOR1A.
Experiment [3] can be described thus: binders of probe aFGF2 on microarray, primary screen, stem cell growth factor project, biochemical, small-molecule microarray, fluorescence 635/667 (AID 1067).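 Also: measures binding of biotinylated aFGF2 protein to printed compounds on slides; z-score merges feature fluorescence and signal-to-noise across triplicate slides.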 The following applies: higher = more signal.
A short description of experiment [4]: binders of probe aFGF10 on microarray, primary screen, stem cell growth factor project, biochemical, small-molecule microarray, fluorescence 635/667 (AID 1071).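 Also: score merges 667 nm spot intensity and signal to noise from triplicate slides.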 The following applies: higher = more signal.
Experiment [5] has as its target Neurogenic locus notch homolog protein 2 (Homo sapiens) (UniProt Q04721). The experiment can be described thus: Notch2 binders on small-molecule microarrays, primary screen, biochemical, small-molecule microarray, 635 nm fluorescence, stem cell growth factors (AID 1073). The following applies: Notch2 binding, higher = more signal.
In experiment [6] the target is Pro-neuregulin-1, membrane-bound isoform (Homo sapiens) (UniProt Q02297). The experiment can be described thus: NRG1 binders on small-molecule microarrays, primary screen, psychiatric disease protein project, biochemical, small-molecule microarray, fluorescence 635/667 (AID 1075).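 Also: score combines 667 nm spot fluorescence with signal to noise.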 The following applies: NRG1 binding, 635 nm fluorescence, higher = more signal.
Experiment [7] deals with Neuregulin-1 EGF-like domain. In words: binders of neuregulin-1 EGF-like domain, primary screen, biochemical, small-molecule microarray, 635 nm fluorescence (AID 1081).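 Also: binding of the protein to compounds printed on small-molecule microarray slides.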 The following applies: small-molecule microarray binding, higher = more signal.
A short description of experiment [8]: FRG1 promoter luciferase signal modulators, primary screen, FRG1 inhibition for FSHD, cell-based, C2C12 myotubes, firefly/Renilla luciferase, luminescence (AID 1084). The following applies: higher = more signal, called active from +8 up or from −8 down.
Experiment [9] is described as follows: binders of probe aFST on microarray, primary screen, stem cell growth factor project, biochemical, small-molecule microarray, fluorescence 635/667 (AID 1086).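 Also: score merges 667 nm fluorescence with signal-to-noise of each printed compound spot.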 The following applies: higher = more signal.
Experiment [10] is described as follows: binders of probe aHhip on microarray, primary screen, stem cell growth factor project, biochemical, small-molecule microarray, fluorescence 635/667 (AID 1087).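 Also: score merges spot fluorescence at 667nm with spot signal to noise ratio.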 Particulars: higher = more signal.

The source made the active and inactive calls.

Chain of Pro-neuregulin-1, membrane-bound isoform (Homo sapiens) (Q02297 whole entry, looked up, the tested form may be a part, canonical isoform): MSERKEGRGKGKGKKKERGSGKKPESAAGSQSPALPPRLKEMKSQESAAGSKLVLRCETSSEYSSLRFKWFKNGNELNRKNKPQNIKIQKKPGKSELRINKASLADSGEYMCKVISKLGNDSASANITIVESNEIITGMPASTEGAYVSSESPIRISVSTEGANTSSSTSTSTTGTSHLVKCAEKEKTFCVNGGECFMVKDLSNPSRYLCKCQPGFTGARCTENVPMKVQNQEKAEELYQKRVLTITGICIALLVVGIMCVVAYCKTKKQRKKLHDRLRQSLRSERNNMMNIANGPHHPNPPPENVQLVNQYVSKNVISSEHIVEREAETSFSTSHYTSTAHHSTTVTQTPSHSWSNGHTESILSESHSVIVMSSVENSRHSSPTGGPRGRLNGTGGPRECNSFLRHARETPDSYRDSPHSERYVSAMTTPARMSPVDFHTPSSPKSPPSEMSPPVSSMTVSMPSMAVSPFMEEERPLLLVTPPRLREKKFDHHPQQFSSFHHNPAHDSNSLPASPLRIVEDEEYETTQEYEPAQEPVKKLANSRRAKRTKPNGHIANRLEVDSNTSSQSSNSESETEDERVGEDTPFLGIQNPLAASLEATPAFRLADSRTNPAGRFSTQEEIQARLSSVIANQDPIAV
Chain of Neurogenic locus notch homolog protein 2 (Homo sapiens) (Q04721 whole entry, looked up, canonical isoform): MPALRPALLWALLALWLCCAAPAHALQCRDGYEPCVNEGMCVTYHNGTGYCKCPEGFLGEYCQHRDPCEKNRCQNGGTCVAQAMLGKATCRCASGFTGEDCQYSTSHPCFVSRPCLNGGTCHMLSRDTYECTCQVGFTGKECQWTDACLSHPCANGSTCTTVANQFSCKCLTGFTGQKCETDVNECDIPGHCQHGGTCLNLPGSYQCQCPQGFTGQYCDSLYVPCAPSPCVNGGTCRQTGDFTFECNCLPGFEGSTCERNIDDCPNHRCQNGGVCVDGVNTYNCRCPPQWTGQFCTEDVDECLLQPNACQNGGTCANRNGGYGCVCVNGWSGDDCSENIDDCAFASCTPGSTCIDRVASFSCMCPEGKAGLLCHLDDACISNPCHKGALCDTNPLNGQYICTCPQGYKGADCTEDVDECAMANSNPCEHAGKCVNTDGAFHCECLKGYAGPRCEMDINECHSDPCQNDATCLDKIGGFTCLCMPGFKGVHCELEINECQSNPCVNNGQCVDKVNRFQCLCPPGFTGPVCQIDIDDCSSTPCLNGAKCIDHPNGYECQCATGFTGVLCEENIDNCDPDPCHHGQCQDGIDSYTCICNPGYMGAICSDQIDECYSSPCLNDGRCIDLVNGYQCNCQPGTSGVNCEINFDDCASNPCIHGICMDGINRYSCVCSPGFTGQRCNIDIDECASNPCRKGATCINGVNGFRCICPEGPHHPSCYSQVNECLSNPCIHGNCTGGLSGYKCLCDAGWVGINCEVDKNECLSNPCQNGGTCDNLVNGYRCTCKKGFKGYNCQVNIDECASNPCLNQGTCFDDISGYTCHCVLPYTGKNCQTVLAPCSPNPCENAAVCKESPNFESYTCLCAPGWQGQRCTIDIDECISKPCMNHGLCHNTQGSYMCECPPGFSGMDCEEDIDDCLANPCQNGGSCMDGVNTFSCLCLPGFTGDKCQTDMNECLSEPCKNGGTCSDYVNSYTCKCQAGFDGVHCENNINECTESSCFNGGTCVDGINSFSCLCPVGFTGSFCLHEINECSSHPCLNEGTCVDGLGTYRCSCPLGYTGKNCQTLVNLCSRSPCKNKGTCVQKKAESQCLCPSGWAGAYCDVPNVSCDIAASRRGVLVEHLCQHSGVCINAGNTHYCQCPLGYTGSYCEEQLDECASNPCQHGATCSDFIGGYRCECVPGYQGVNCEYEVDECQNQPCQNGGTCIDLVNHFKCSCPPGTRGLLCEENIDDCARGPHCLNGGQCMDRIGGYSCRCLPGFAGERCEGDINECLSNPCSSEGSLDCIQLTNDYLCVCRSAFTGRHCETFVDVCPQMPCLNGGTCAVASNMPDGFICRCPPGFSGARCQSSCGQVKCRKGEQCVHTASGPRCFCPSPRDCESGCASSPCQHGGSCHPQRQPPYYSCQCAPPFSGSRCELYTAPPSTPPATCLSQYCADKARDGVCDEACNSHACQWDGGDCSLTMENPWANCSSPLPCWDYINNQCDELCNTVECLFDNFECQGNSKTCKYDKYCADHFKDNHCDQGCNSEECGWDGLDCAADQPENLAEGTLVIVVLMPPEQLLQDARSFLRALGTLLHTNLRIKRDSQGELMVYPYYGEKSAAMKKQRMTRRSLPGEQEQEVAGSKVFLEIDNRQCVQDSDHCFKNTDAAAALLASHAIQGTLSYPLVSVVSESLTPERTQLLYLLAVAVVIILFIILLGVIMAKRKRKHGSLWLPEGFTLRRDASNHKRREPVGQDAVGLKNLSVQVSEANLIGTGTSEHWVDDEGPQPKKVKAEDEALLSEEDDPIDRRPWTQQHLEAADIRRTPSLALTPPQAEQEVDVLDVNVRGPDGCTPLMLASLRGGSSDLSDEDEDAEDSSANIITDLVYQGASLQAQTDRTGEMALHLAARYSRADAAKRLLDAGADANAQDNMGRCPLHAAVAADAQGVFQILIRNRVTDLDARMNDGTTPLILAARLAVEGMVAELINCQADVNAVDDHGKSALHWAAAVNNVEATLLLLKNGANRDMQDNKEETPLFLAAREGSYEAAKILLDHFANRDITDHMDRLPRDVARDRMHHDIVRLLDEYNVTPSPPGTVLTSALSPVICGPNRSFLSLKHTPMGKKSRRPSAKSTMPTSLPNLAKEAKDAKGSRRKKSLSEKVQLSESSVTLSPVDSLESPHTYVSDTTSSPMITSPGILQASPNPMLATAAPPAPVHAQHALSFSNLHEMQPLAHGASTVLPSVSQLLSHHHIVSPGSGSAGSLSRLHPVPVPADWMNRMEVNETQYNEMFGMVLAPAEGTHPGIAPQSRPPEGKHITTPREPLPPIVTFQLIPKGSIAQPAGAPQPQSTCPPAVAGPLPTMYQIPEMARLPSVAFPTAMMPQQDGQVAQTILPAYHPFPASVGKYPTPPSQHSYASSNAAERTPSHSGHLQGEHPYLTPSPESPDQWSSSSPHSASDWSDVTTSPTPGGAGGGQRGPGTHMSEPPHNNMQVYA

On to `O=C1C2C=CC(C(O)c3ccc(B(O)O)cc3)N(Nc3ccc([N+](=O)[O-])cc3)C2C(=O)N1c1ccccc1` (stereo not given), for which the composite z-score in experiment [1] was -0.28; in experiment [2] it was 0.378; in [3] it was 0.0121; in experiment [4] it was 0.84; in experiment [5], 1.46; in [6], 1.56. The composite z-score is 1.05 in [7], 1.25 in [9] and -0.236 in [10]. In [8], the z-score is 0.663 (inactive).
As to `O=C1O[C@H](c2ccccc2)[C@H](c2ccccc2)N2[C@H]1[C@@H](C(=O)N1CCCCCCC1)[C@]1(C(=O)Nc3ccc(C#CC4=CCCCC4)cc31)[C@H]2c1ccc(O)cc1`, the composite z-score in experiment [1] was determined as 3.8; in experiment [2], 2.87; in experiment [3] it was 1.05; in experiment [4], 1.46; in experiment [5], 1.84; in [6], 2.87. Besides, the composite z-score worked out at 1.54 in experiment [7], 3.41 in experiment [9] and 2.58 in experiment [10]. Also, the z-score in experiment [8] is 0.805 (inactive).
As to `COCCOC(=O)N1C(=O)[C@@]2(c3cc(C#CC4=CCCCC4)ccc31)[C@H](C(=O)N1CCN(c3ncccn3)CC1)[C@H]1C(=O)O[C@H](c3ccccc3)[C@H](c3ccccc3)N1[C@@H]2c1ccc(OCCO)cc1`, the composite z-score in experiment [1] is 0.121; in experiment [2], 0.181; in [3], 0.0533; in experiment [4] it was 0.723; in experiment [5] it was 1.42; in experiment [6] it was -0.289. Moreover, the composite z-score in experiment [7] was 1.17; in experiment [9], 0.824; in [10] it was 0.109. Further, the z-score in experiment [8] is 0.384 (inactive).
Turning to `O=C1OCCC/C=C\[C@H]2OC34C=CCN(Cn5nnc6ccccc65)C(=O)[C@H]3N(CCCO)C(=O)[C@@H]4C12` (stereo not given in full), the composite z-score is 0.415 in experiment [1]; -0.652 in [2]; -0.017 in experiment [3]; -1 in experiment [4]; -0.936 in [5]; 0.995 in experiment [6]. The composite z-score in [7] was 1.13; in [9], -1.28; in [10], -0.271. The z-score in experiment [8] is -0.126 (inactive).
Consider `CCCC[C@H]1OB(O)C[C@H]2C1=C(C)Cn1c(=O)n(-c3ccccc3)c(=O)n12`, for which the composite z-score in [1] is -0.396; in experiment [2], 0.383; in [3], -0.116; in experiment [4], 0.365; in [5], 0.585; in experiment [6], -0.0946. Further, the composite z-score in [7] is 0.129; in experiment [9], 0.292; in experiment [10], -0.0237. Besides, in [8], the z-score was -0.127 (inactive).
With `[N-]=[N+]=NCc1ccccc1C[C@]1(C(N)=O)N=C(c2ccc(OCCCO)cc2)O[C@H]1c1ccccc1N=[N+]=[N-]`, the composite z-score in [1] is 0.567; in experiment [2], -0.186; in experiment [3] it was -0.0085; in experiment [4], 0.665; in experiment [5], 0.997; in experiment [6], 1.3. Further, the composite z-score was 1.12 in [7], 0.93 in [9] and 0.151 in experiment [10]. The z-score in [8] was -1.4 (inactive).
In the case of `COCCOC(=O)N1C(=O)[C@@]2(c3cc(C#CCC(C(=O)OC)C(=O)OC)ccc31)[C@H](c1ccc(OCCO)cc1)N1[C@H](c3ccccc3)[C@H](c3ccccc3)OC(=O)[C@H]1[C@@H]2C(=O)NC[C@H](O)c1ccccc1`, the composite z-score is -1.25 in experiment [1]; 0.501 in experiment [2]; -0.0272 in [3]; 1.15 in experiment [4]; 1.45 in experiment [5]; 0.824 in experiment [6]. Besides, the figures for the composite z-score in experiment [7], in [9] and in [10] were 1.28, -0.158 and -0.521, respectively. Besides, the z-score in experiment [8] was -0.89 (inactive).
Regarding `[N-]=[N+]=Nc1ccccc1[C@H]1OC(c2ccc(OCCCO)cc2)=N[C@@]1(CCS(=O)(=O)c1ccccc1)C(=O)N1CCOCC1`, the composite z-score in experiment [1] worked out at 1.84; in [2], 0.962; in [3] it was 0.45; in experiment [4], 1.13; in experiment [5] it was 1.7; in [6], 1.66. Besides, the results for the composite z-score in [7], in experiment [9] and in experiment [10] were 1.27, 1.53 and -0.372, respectively. In addition, the z-score in experiment [8] is 5.15 (inactive).
Consider `O=C1C2C=CC(C(O)c3ccc(Br)cc3)N(n3cnnc3)C2C(=O)N1Cc1ccccc1` (stereo not given), for which the composite z-score in experiment [1] was -0.0627; in experiment [2], 0.52; in [3] it was 0.0488; in experiment [4], 0.533; in [5] it was 1.3; in experiment [6], 0.0603. For the same compound, the values for the composite z-score in [7], in experiment [9] and in [10] were 0.722, 0.549 and 0.134, respectively. For the same compound, the z-score in [8] is 0.258 (inactive).
Regarding `COc1ccc([Si](C)(C)[C@H]2[C@H](CC(=O)N3CCC[C@H]3CO)O[C@@]3(C(=O)N(Cc4cccc(N5CCC5=O)c4)c4ccccc43)[C@@H]2C)cc1`, the composite z-score was -0.226 in experiment [1]; 0.149 in experiment [2]; 0.0496 in experiment [3]; 1 in [4]; 1.01 in [5]; 0.865 in experiment [6]. The composite z-score in [7] is 1.32; in experiment [9], 0.774; in experiment [10] it was -0.253. Besides, in experiment [8], the z-score is -4.15 (inactive).
Consider `C=C(CCCC)C(=O)CC[C@H](OC(C)=O)c1ccc(CO)o1`, for which the composite z-score in [1] is -0.282; in experiment [2], 0.0494; in [3], -0.0985; in [4], -0.0414; in experiment [5], -0.366; in experiment [6] it was -0.119. Also, the composite z-score in experiment [7] was 0.798; in experiment [9] it was -0.402; in experiment [10] it was -0.0994. In addition, in [8], the z-score was -0.463 (inactive).
